Assay outcomes as filed in PubChem.
Sampled rows, rich in hits. Any-hit rate of the full collection: about 1.1%.
HTR5A inv ctr: HTR5A inverse agonists in luminescence cell assay, primary screen, counter-screen for OPRM1-OPRD1 heterodimer inverse agonist project, full-deck HTS. 5-hydroxytryptamine receptor 5A (Homo sapiens), P47898. HTR5A cell line, inverse agonism. inhibition, % at 9.3 µM. 340,000 tested, 0.083% active; in the data active = inhibition mostly above about 23%, no sharp cut-off; inactive = mostly below about 18%;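 also: 0% = cells with DMSO and 100% = no-cell wells with DMSO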
Target sequence (P47898 whole entry, looked up): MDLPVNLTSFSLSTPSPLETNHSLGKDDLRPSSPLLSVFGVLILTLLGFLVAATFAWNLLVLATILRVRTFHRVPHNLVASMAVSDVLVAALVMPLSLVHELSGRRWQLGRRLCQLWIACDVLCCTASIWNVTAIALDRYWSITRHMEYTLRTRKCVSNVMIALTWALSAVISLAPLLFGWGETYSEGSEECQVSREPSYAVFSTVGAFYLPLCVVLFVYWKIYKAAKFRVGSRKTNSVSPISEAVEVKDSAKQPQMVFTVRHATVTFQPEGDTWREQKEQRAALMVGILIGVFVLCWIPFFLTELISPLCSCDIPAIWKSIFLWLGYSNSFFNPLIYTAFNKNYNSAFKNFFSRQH
OPRM1-OPRD1 ag: agonists of OPRM1-OPRD1 heterodimerization, primary screen, cell-based, luminescence; Mu-type opioid receptor (Homo sapiens) + Delta-type opioid receptor (Homo sapiens), …; cells; activation, % at 9.3 µM; 340,000 tested, 0.3% active; in the data active = activation above about 18%;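 also: 0% = vehicle-treated cells and 100% = reference agonist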
MOR-DOR inv ag: inverse agonists of MOR-DOR heterodimerization, primary screen, cell-based, luminescence; Mu-type opioid receptor (Homo sapiens) + Delta-type opioid receptor (Homo sapiens), …; cell-based MOR-DOR heterodimer luminescence, inverse agonism; inhibition, % at 9.3 µM; 340,000 tested, 0.21% active; AID 504357, 2011; in the data active = inhibition above about 22%, passing the limit was not always enough;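 also: 0% = cells with DMSO and 100% = wells without cells with DMSO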
HTR5A ag ctr: HTR5A agonists in luminescence cell assay, primary screen, counter-screen for OPRM1-OPRD1 heterodimer agonist project, full-deck HTS; 5-hydroxytryptamine receptor 5A (Homo sapiens), P47898; activation, % at 9.3 µM; 340,000 tested, 0.61% active; cell-based; AID 504692, 2011; in the data active = activation mostly above about 9.5%, no sharp cut-off; inactive = mostly below about 7.6%;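 also: 0% = cells with vehicle only and 100% = reference agonist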
The depositor's hits bear a star.

SMILES	HTR5A inv ctr	OPRM1-OPRD1 ag	MOR-DOR inv ag	HTR5A ag ctr
O=C(/C=C/c1ccccc1)c1ccc2c(c1)OCCCCO2	11	-1	3	-2
O=C(Nc1c(Cl)cc2c(c1Cl)Cc1cc([N+](=O)[O-])ccc1-2)C(Cl)Cl	-4	6	-28	1
Cc1cc(NC(=O)COc2ccccc2)n(-c2ccccc2)n1	-1	-2	10	6
Cc1cc(C)n(C(=O)/C(C#N)=N/Nc2cc(Cl)cc(Cl)c2)n1	9	6	-30	10*
CC[n+]1ccc(/C=C/c2ccc(N(C)C)cc2)c2ccccc21	34*	-6	27	-14
COc1ccccc1NC(=S)NC(=O)c1ccc(Cn2cc(Br)cn2)cc1	-4	11	-77	13*
Cc1c(OCC(=O)NCc2cccnc2)ccc2c3c(c(=O)oc12)CCC3	13	-4	22	2
Cn1c(-c2ccccc2)c(C(=O)CCl)c2ccccc21	-123	42*	-233	44*
CCN(CC(=O)Nc1ccc(NC(C)=O)cc1)C(=O)c1ccc(N(C)S(=O)(=O)c2ccc(C)cc2)cc1	9	-2	7	-4
CC(=O)c1ccccc1NC(=O)CCN1C(=O)C2CCCCC2C1=O (configuration not stated)	-4	-1	6	1
O=C1c2cccnc2C(=O)N1c1cccc([N+](=O)[O-])c1	10	-3	13	-3
COC(=O)[C@H](NCc1ccc(OC)c(B(O)O)c1)C(C)C	-39	-4	21	11*
C=C(C)Cn1c(CCNC(=O)C(C)(C)C)nc2ccccc21	-4	-1	5	10*
CCn1cc([N+](=O)[O-])c(C(=O)N2CCN(C(=O)c3ccco3)CC2)n1	26	-1	5	14*
CCN(CC)c1nc2ccccc2n2cnnc12	15	0	-2	13*
NC(=O)c1ccccc1OCC(=O)c1ccc(Cl)cc1	-8	-1	4	3
CCS(=O)(=O)C1=NN2C(=N)/C(=C\c3ccc(SCc4ccco4)o3)C(=O)N=C2S1	1	9	-67	13*
CCc1sc(C(=O)NCCCn2ccnc2)cc1Br	-37	-2	7	10*
Cc1cc(-n2c(SCC(=O)NCCC3=CCCCC3)nc3n[nH]c(C)c3c2=N)ccc1Cl	-47	29*	-151	31*
COc1ccc2[nH]c3c(c2c1)CCN1C(=O)C(CC(=O)NCC24CC5CC(CC(C5)C2)C4)C[C@H](C(=O)N2CCOCC2)[C@@]31CCC1CCCC1 (some centres not stated)	-15	0	0	4.4*
Cc1ccc(-c2cc(C(=O)Nc3cccnc3)c3ccccc3n2)s1	-33	8	-41	10*
Cc1cnc(C(=O)OC(C)C(=O)Nc2ccccc2-c2ccccc2)cn1 (configuration not stated)	6	-1	7	0
CCN1CCN(C(=O)c2ccc3c(=O)n(C4CCCC4)c(=S)[nH]c3c2)CC1	12	-2	9	9.3*
CC(C)CN1C(Nc2ccccc2)=NC[C@@H]1C	-18	-3	13	-1
Cc1ccc(S(=O)(=O)N(C)C)cc1NC(=S)NCc1ccco1	8	3	-16	-3
SMILES	HTR5A inv ctr	OPRM1-OPRD1 ag	MOR-DOR inv ag	HTR5A ag ctr
O=C1N[C@@H](Cc2ccccc2)COC(=O)[C@@H](Cc2ccc(F)cc2)CC/C=C/C[C@H]1CC(=O)N(CCO)Cc1ccccc1	10	1	-6	3
Cn1c(SCC(=O)Nc2ccc3[nH]c(=O)[nH]c3c2)nnc1-c1ccc(F)cc1	11	0	-1	0
COc1cccc(C(=O)Nc2ccc(NC(=O)c3cc4ccccc4o3)c(OC)c2)c1	-50	7	-36	13*
CCOCCn1c(SCc2ccc(C)cc2)nc2c1c(=O)[nH]c(=O)n2C	-32	0	0	13*
Cc1ccc2oc(=O)c3cnn(CC(=O)N4CCCc5ccccc54)c3c2c1	2	-1	6	14*
COc1ccc(/C=C/C(=O)c2cccc(-n3cnnn3)c2)cc1O	-12	2	-15	2
CCN1C(Nc2ccccc2)=NC[C@@H]1C	-6	0	-1	13*
O=C1CCc2cc(NS(=O)(=O)c3cc(F)ccc3F)cc3c2N1CC3	7	-1	5	3
CCCCCCCN(C(=O)CCl)c1cccc(C)c1	-129	79*	-426	84*
CCOc1ccc(NC(=O)C(=O)NCCN2CCN(S(=O)(=O)c3ccc(C)cc3)CC2)cc1	4	-1	3	-1
COc1ccccc1NC(=O)CCNS(=O)(=O)c1ccc2c(c1)CCN2C(C)=O	-22	-2	10	-1
COC(=O)c1cccc(N2C(=O)C(Cl)=C(N3CCOCC3)C2=O)c1	-43	-2	9	6
Cc1ccc(C2N(C)c3ccccc3-c3nc4ccccc4n32)o1 (configuration not stated)	2	-1	7	-2
COc1ccc(C(=O)CC2OC(=O)c3c2ccc(OC)c3OC)cc1 (configuration not stated)	-40	1	-5	13*
COC(=O)c1cc(S(=O)(=O)N2CCN(C(=O)c3ccco3)CC2)cn1C	-17	-1	5	4
Cc1ccc(-c2cc(C(F)F)nc(S(C)(=O)=O)n2)cc1	3	-3	15	-1
COc1ccc(C(=O)COC(=O)CCN2C(=O)C3C4CC(C(Br)C4Br)C3C2=O)cc1 (configuration not stated)	24	-1	9	13
C/C(=N/NS(=O)(=O)c1ccccc1)c1c[nH]c2ccccc12	-44	-1	8	12*
O=C(Nc1cc(Cl)ccc1Cl)N1CCN(C(=O)Nc2cc(Cl)ccc2Cl)CC1	13	0	-1	-3
C=CCc1cccc(/C=C/c2cc(=O)c3ccccc3[nH]2)c1O	-5	6	-29	5
FC(F)(F)c1cnc(NNC(=S)Nc2ccc(Cl)cc2)c(Cl)c1	49*	-10	49*	-10
COC1C=CC=C(C)C(=O)NC2=CC(=O)C(N)=C(CC(C)CC(OC)C(O)C(C)C=C(C)C1OC(N)=O)C2=O (configuration not stated)	-5	6	-27	1
COc1ccc(-c2sc3ccccc3c2-c2ccc(OCCN(C)C)cc2)cc1	-52	12	-66	14*
CCOc1ccc(OCCC(=O)OCC(=O)N2CCN(c3ccc(OC)cc3)CC2)cc1	-3	-3	14	1
Nc1ccc(-c2c3ccc(=O)cc-3oc3cc(O)ccc23)c(C(=O)O)c1	17	-6	32*	-5
C[C@H]1CCC[C@]2(O[C@H](CCO)C[C@@H](O)[C@@H]2O)O1	-24	-2	9	-1
COc1ccc(-c2nonc2NC(=O)c2ccco2)cc1OC	8	-2	8	-4
CCCc1nc(C)cc(N2CCN(c3ccccc3)CC2)n1	-34	-2	8	9.6*
Cn1c(/C=C/c2ccc(Cl)cc2)nc2ccccc2c1=O	-37	3	-14	9.8*
